Activity calls are given as the source filed them.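 How the source made its calls: active means viability at or under a set limit in both replicates, limit being median viability minus 3 SD (cut at about 48% in these data, passing the limit was not always enough); inconclusive means at or under the limit in just one replicate; inactive means at or above the limit in both replicates.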 Peptide text beside a SMILES is read from it. * marks the point of attachment. Boc = CC(C)(C)OC(=O)*
Test: H69AR cell proliferation blockers – human, duplicate replicates, primary screen (AID 580);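 further: 100% = mean luminescence of untreated wells and 0% = no signal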
Settings: H69AR lung tumor cells viability, ATP luminescence, 72 h; at 10 µM; stronger effect = lower value
With `Cc1ccc(NC2c3ncccc3C(=O)N2C2CCCCC2)cc1C` (stereo not given) the viability was 92.7% (inactive). With `O=C(O)c1c[nH]c2ccc(S(=O)(=O)N3CCN(c4ccc(F)cc4)CC3)cc2c1=O` the viability was 93.7% (inactive). In the case of `O=C(O)Cn1cc2c(n1)CCCC2`, the viability is reported as 98% (inactive). In the case of `O=C1CC(c2ccc(Cl)cc2)n2nc(N3C(=O)c4ccccc4C3=O)nc2N1` (stereo not given), the viability is reported as 91.8% (inactive). With `CCc1nnc(NC(=O)CSc2nnc(-c3ccc(OC)cc3)n2C)s1` the viability was 104% (inactive). In the case of `COc1cccc(NC(=O)Nc2cccs2)c1`, the viability is reported as 79.5% (inactive). With `Cn1c(=O)c2c(nc(NCCCO)n2CCc2ccccc2)n(C)c1=O` the viability was 87.1% (inactive). In the case of `CC(=O)c1coc2ccc(OCC(=O)O)cc12`, the viability is reported as 98% (inactive). With `CCCN(Cc1cc2ccc(C)cc2[nH]c1=O)C(=O)c1cccnc1` the viability was 87.4% (inactive). For `CCOP(=O)(c1ccc(N(C)C)cc1)C(O)c1ccccc1OC` (stereo not given), the viability was 98.7% (inactive). For `CCOCCCn1c(=S)[nH]c2cc3c(cc2c1=O)OCO3`, the viability was 97.6% (inactive). For `COc1ccc(CCNC(=O)C2CCN(Cc3nc(-c4cccc(Cl)c4)oc3C)CC2)cc1OC`, the viability was 73.4% (inactive). In the case of `c1csc(-c2nc3nc4ccccc4nc3n2Cc2ccc3c(c2)OCO3)c1`, the viability is reported as 78% (inactive). With `CC(C)CC(NC(=O)OC(C)(C)C)C(=O)NC(C(=O)NC(C)C(N)=O)C(C)C` (stereo not drawn) (Boc-Leu-Val-Ala-NH2; configuration not given here) the viability was 112% (inactive). For `COc1ccc(-c2ccc(Nc3ccc(S(=O)(=O)N4CCCC4)cc3)nn2)cc1OC`, the viability was 53.6% (inactive). With `CC1(C(=O)CSc2nc3ccccc3s2)CCC(=O)O1` (stereo not given) the viability was 90.1% (inactive). With `Cc1cc(NC(=O)CN2CCC(O)(c3cccc(F)c3)CC2)no1` the viability was 109% (inactive). In the case of `COC(=O)c1[nH]c2ccccc2c1NC(=O)CN1CCC(C(N)=O)(N2CCCCC2)CC1`, the viability is reported as 93.2% (inactive). With `Cc1cc(C)n(CCCNC(=O)c2ccc3c(c2)NC(=O)CS3)n1` the viability was 89.7% (inactive). With `CCOC(=O)/C=C1\SCC(=O)N1Cc1ccc(Br)cc1` the viability was 97.3% (inactive). In the case of `CCOc1ccc2cc(C#N)c(SCC(=O)N3CCOCC3)nc2c1`, the viability is reported as 74.6% (inactive). With `CCN(CC)CCN1C(=O)C(O)=C(C(=O)c2ccco2)C1c1ccccn1` (stereo not given) the viability was 97.7% (inactive). For `O=C1CCC(=O)N1OCCCCOc1ccccc1`, the viability was 96.2% (inactive). In the case of `O=C(O)CCc1ccc(-c2ccc(F)cc2)n1CC(=O)O`, the viability is reported as 98% (inactive). In the case of `CCN(CC)CCCN(Cc1cc2cc(OC)ccc2[nH]c1=O)C(=O)Nc1ccccc1`, the viability is reported as 77.7% (inactive). For `Cc1cccc(Cc2nnc(NC(=O)c3cccc(S(=O)(=O)N4CCOCC4)c3)s2)c1`, the viability was 79.2% (inactive). For `CC(C)(CO)NC(=O)CCCOc1ccc(Cl)cc1Cl`, the viability was 98.1% (inactive). For `O=C(c1ccc(-c2ccccc2)cc1)N1CCN(c2ncccn2)CC1`, the viability was 103% (inactive). With `Fc1ccc(-c2csc3nnc(SCc4cccnc4)n23)cc1` the viability was 82.9% (inactive). With `CN(C)CCCN1C(=O)C(=O)/C(=C(/O)c2ccncc2)C1c1cccc(Br)c1` (stereo not given) the viability was 94.5% (inactive). In the case of `CCN(CC)c1ccc(-c2c(C#N)c(N)nc(OC)c2C#N)cc1`, the viability is reported as 79.4% (inactive). With `Cc1cc(NC(=O)CSc2nc3ccccc3n2CC(=O)N2CCCCC2)no1` the viability was 86.2% (inactive). With `CCOC(=O)C1CCN(C(c2cc3cc(C)cc(C)c3[nH]c2=O)c2nnnn2C2CCCCC2)CC1` (stereo not given) the viability was 62.8% (inactive). For `O=c1[nH]cnc2c1nc(SCc1ccccc1)n2C1OC(CO)C(O)C1O` (stereo not given), the viability was 101% (inactive). For `COc1ccc(-c2noc(CCCC(=O)O)n2)cc1`, the viability was 95% (inactive). For `Cc1nc(SCC(=O)N2CCC(C(N)=O)CC2)n[nH]1`, the viability was 95.5% (inactive). For `COC(=O)c1ccc(NC(=O)Cn2nnc3ccccc32)cc1`, the viability was 108% (inactive). With `O=C(CCC(=O)N1CCc2ccccc2C1)N1CCN(S(=O)(=O)c2ccccc2)CC1` the viability was 90.6% (inactive). For `O=C(CN1C(=O)CCSc2ccccc21)Nc1ccc(F)cc1`, the viability was 98.5% (inactive). With `CCC(=O)/C=C1\Sc2ccc(OC)cc2N1CCO` the viability was 87.8% (inactive).
